The values that follow come from PubChem BioAssay (NCI).

Holding throughout (assay): NCI-60 one-dose screen, 48 h (100 = growth as untreated, 0 = no growth, -100 = all killed)
What all share (details): 10 µM unless noted

The subject of assay [1] is NCI-H23 lung.
For assay [2], the system named is NCI-H226 lung.
In assay [3] the test system is NCI-H322M lung.
In assay [4] the test system is HOP-62 NSCLC.
Assay [5] relates to NCI-H460 lung.
In assay [6] the test system is HOP-92 NSCLC.
For assay [7], the system named is NCI-H522 lung.
Assay [8] concerns A549/ATCC NSCLC.
For assay [9], the system named is 786-0 renal.
For assay [10], the system named is DU-145 prostate.
Assay [11] concerns K-562 leukemia.
Assay [12] relates to MALME-3M melanoma.
In assay [13] the test system is MDA-MB-231 breast.
Assay [14] has as its system RXF 393 renal.
In assay [15] the test system is SF-268 CNS.
Assay [16] relates to SF-295 CNS.
For assay [17], the system named is SF-539 CNS.
In assay [18] the test system is UACC-257 melanoma.
Assay [19] has as its system M14 melanoma.
In assay [20] the test system is COLO 205 colon.

Compounds without any hit were thinned out: in the full panel of roughly 83,000, 20% have a hit.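 In brief: 96-well plates, 48 h treatment, single concentration, percent growth endpoint.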 Unmarked numbers belong to inactive results. The source made the active and inactive calls. The calls were made as follows: active = growth percent below 10; inactive = the rest.

With `O=c1[nH][n+](-c2ccc(Br)cc2)no1`, the growth is 88.8% in assay [1]; 72.5% in [2]; 72.2% in assay [3]; 75.5% in [4]; 28.3% in [5]; 84.1% in [6]. Besides, the growth in assay [7] was 49.3%; in assay [8] it was 48.1%; in assay [9], 59%; in assay [10], 57.9%; in assay [11], 10.9%; in assay [12], 60.3%. Moreover, the growth is 68.7% in assay [13]; 105% in assay [14]; 32.8% in [15]; 21.3% in assay [16]; 7.06% (active) in assay [17]; 55% in assay [18]. The growth in assay [19] was 74%.

Take `CC/C=C\C[C@@H](O)C/C=C1/C(=O)C=C[C@H]1C/C=C\CCCC(=O)OC`: the growth in [1] is 22.3%; in assay [2] it was 8.9% (active); in assay [3], 12%; in assay [4], -31.6% (active); in assay [5], -33.2% (active); in [6] it was 22.9%. In addition, the growth was -67.7% (active) in assay [7]; -16.6% (active) in assay [8]; 30.5% in assay [9]; -58% (active) in [20]; 28.7% in assay [10]; 2.65% (active) in assay [11]. Also, the growth was 10.4% in assay [12]; -16.8% (active) in [14]; 0.223% (active) in [15]; 80.9% in [16]; 10.4% in assay [17]; 56.5% in [18]. Besides, the growth in [19] was -1.62% (active).

On to `CC(=O)CC(c1ccccc1)c1c(C)[nH]c2ccccc12` (configuration not stated), for which the growth in assay [1] was 81.9%; in assay [2], 89.7%; in assay [3], 100%; in [4], 93.1%; in assay [5], 106%; in assay [6] it was 94.3%. Besides, the growth in assay [7] is 94.4%; in [8], 99.5%; in assay [9], 104%; in [10], 110%; in assay [11], 87.2%; in [12] it was 100%. Moreover, the growth in [13] is 103%; in assay [14], 104%; in [15], 94.8%; in assay [16], 102%; in [17], 93.4%; in assay [18], 94.8%. The growth in [19] is 94.4%.

As to `O=C(Nc1ccc(OS(=O)(=O)c2ccc(F)cc2)cc1)c1ccc(Cl)cc1`, the growth in [1] was 94%; in assay [2] it was 99.5%; in [3], 92.6%; in assay [4], 101%; in assay [5] it was 101%; in [6] it was 101%. The growth is 83.6% in assay [7]; 94.1% in [8]; 104% in [9]; 107% in assay [10]; 81.1% in assay [11]; 96.9% in assay [12]. The growth in assay [13] is 104%; in assay [14], 109%; in assay [15], 101%; in assay [16], 105%; in assay [17] it was 108%; in assay [18], 100%. Moreover, in assay [19], the growth is 98%.

For the molecule `O=C(O)c1cn(C2CC2)c2cc(N3CCN(C(=O)Nc4nc(-c5ccccc5)cs4)CC3)c(F)cc2c1=O`, the growth in assay [1] was 9.06% (active); in [2], 46.8%; in assay [3] it was 31.4%; in assay [4], 26%; in assay [5] it was 5.5% (active); in assay [6], -21.5% (active). Besides, the growth was -2.04% (active) in assay [7]; 7.93% (active) in assay [8]; 22.5% in [9]; 51% in assay [20]; 17.2% in assay [10]; 17.1% in [11]. Further, the growth was 23.9% in assay [12]; 42.7% in assay [14]; 23.3% in assay [15]; 10.6% in [16]; 21% in assay [17]; 9.92% (active) in [18]. In assay [19], the growth was 31.6%.

With `CC(=O)O.CN1[CH-]N(Cc2ccc(C#N)cc2)c2ccccc21.[Ag+]`, the growth in [1] was 105%; in assay [2], 103%; in assay [3], 105%; in assay [4] it was 108%; in assay [5], 97.9%; in [6] it was 116%. In addition, the growth in assay [7] is -89.1% (active); in [8], 68%; in assay [9], 103%; in assay [10], 111%; in assay [11] it was 45.8%; in assay [12], 102%. Moreover, the growth in assay [13] is 110%; in assay [14] it was 117%; in assay [15], 109%; in assay [16], 110%; in assay [17], 106%; in [18] it was 81.2%. In assay [19], the growth is 100%.

Turning to `CCCCCCCNC(=O)CCCNc1ncnc2c1ncn2-c1cccc(C(C)O)c1` (configuration not stated), the growth in [1] was 90.7%; in assay [2] it was 79.3%; in assay [3], 108%; in assay [4], 95.9%; in [5], 99.8%; in assay [6], 96.6%. The growth in assay [7] is 80.9%; in [8], 94.5%; in assay [9] it was 97.3%; in assay [20], 92.9%; in [10], 94.4%; in assay [11], 41.6%. The growth in [12] was 84.8%; in [14], 89.9%; in assay [15] it was 83.8%; in [16], 93.6%; in [17] it was 94.1%; in assay [18], 121%. Also, the growth in [19] is 89.3%.

As for `O=C(O)CCC/C=C\C[C@H]1C=CC(=O)/C1=C/C[C@@H](O)CCc1cccc(C(F)(F)F)c1`, the growth in assay [1] is -22.1% (active); in assay [2], -39.5% (active); in assay [3], 11.3%; in [4], -31.9% (active); in assay [5], -65.1% (active); in assay [6], -20.6% (active). Besides, the growth is -62.7% (active) in [7]; -7.82% (active) in assay [8]; -31.3% (active) in assay [9]; -38.1% (active) in assay [20]; 13.6% in [10]; 3.71% (active) in assay [11]. In addition, the growth in assay [12] was 79.1%; in assay [14], -65.7% (active); in assay [15] it was 3.06% (active); in assay [16], -40.4% (active); in [17] it was -1.94% (active); in [18], -5.2% (active). Besides, the growth in assay [19] was -16.2% (active).
